From PubChem BioAssay (EPA / NIEHS)
Results filed as inconclusive are left out. The source made the active and inactive calls. How the source made its calls, unless noted: active means hit-call score of the fitted dose curve at least 0.9, where 1 is the maximum; inconclusive means response in the unintended direction; inactive means score below 0.9.

What was measured:
[1] = ATG_TCF_b_cat_CIS: Attagene CIS-FACTORIAL HepG2 Assay for human T-Cell-Factor with beta-catenin (TCF/b-cat) (AID 2282965; active means hit-call score of the fitted dose curve at least 0.9, where 1 is the maximum; inactive means score below 0.9); conditions: HepG2 TCF/beta-catenin cis-reporter transcription, actives raise or lower the signal
Summary of the method: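 HepG2, transient MRTU transfection, cis-element-driven reporters (endogenous TFs). 24 h compound exposure. Readout: reporter mRNA by RT-PCR + 6-FAM primer extension, HpaI digest, capillary electrophoresis. Gain/loss fit vs DMSO baseline.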

[2] = ATG_TAL_CIS: Attagene CIS-FACTORIAL HepG2 Assay for human TAL Basal Promoter (AID 2282966; active means hit-call score of the fitted dose curve at least 0.9, where 1 is the maximum; inactive means score below 0.9;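 further: background control endpoint measuring basal TAL promoter reporter mRNA not a specific factor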); conditions: HepG2 Attagene cis-factorial TAL promoter reporter; actives raise or lower the signal
Summary of the method: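 RT-PCR plus capillary electrophoresis quantifies reporter mRNA induction in transiently transfected HepG2 cells after 24 h chemical treatment. DMSO serves as negative control and baseline for bidirectional fitting.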

[3] = ATG_TGFb_CIS: Attagene CIS-FACTORIAL HepG2 Assay for human Transforming Growth Factor (TGF) (AID 2282967; active means hit-call score of the fitted dose curve at least 0.9, where 1 is the maximum; inactive means score below 0.9); conditions: HepG2 Attagene CIS TGFb reporter, mRNA transcription; actives raise or lower the signal
Summary of the method: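 HepG2 cells transiently transfected with cis-promoter-driven multiplexed reporter units; 24 h compound exposure. Reporter mRNA measured by RT-PCR, 6-FAM labeling, HpaI digestion and capillary electrophoresis; bidirectional fit versus DMSO baseline.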

[4] = ATG_VDRE_CIS: Attagene CIS-FACTORIAL HepG2 Assay for human Vitamin D Receptor Element (VDRE) (AID 2282968; active means hit-call score of the fitted dose curve at least 0.9, where 1 is the maximum; inactive means score below 0.9); conditions: HepG2 VDRE cis-reporter transcription, actives raise or lower the signal
Summary of the method: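 Cell-based multiplexed reporter format in human liver HepG2 cells, 24 h post-dose. Fluorescence from capillary electrophoresis of reporter cDNA gives the signal, with DMSO as negative control and baseline.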

[5] = target: Nuclear receptor subfamily 1 group I member 3 (Homo sapiens) (UniProt Q14994); assay: ATG_CAR_TRANS: Attagene TRANS-FACTORIAL HepG2 Assay for human Constitutive Androstane Receptor (CAR) (AID 2282969); conditions: HepG2 Attagene TRANS-FACTORIAL CAR reporter;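 further: activators raise reporter mRNA above DMSO so AC50 marks induction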
Summary of the method: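 HepG2 cells transiently transfected with GAL4-UAS reporter units; TRANS format reads activity of exogenous chimeric NR-Gal4 protein. After 24 h dosing, reporter mRNA quantified by RT-PCR, 6-FAM labelling and capillary electrophoresis; gain of signal fitted against DMSO.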

[6] = target: Estrogen receptor (Homo sapiens) (UniProt P03372); assay: ATG_ERa_TRANS: Attagene TRANS-FACTORIAL HepG2 Assay for human Estrogen Receptor alpha (ERa) (AID 2282970); conditions: HepG2 Attagene TRANS ERa GAL4 reporter, mRNA
Summary of the method: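 Cells: HepG2, transiently transfected. Construct: GAL4-UAS reporter units regulated by exogenous NR-Gal4 chimeras. Time: 24 h. Detection: reporter mRNA by RT-PCR, capillary electrophoresis, fluorescence. Baseline: DMSO, upward fitting.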

[7] = target: X-box-binding protein 1 (Homo sapiens) (UniProt P17861); assay: ATG_Xbp1_CIS: Attagene CIS-FACTORIAL HepG2 Assay for human X-box Binding Protein 1 (XBP1) (AID 2282972; active means hit-call score of the fitted dose curve at least 0.9, where 1 is the maximum; inactive means score below 0.9); conditions: HepG2 XBP1 cis-element reporter, Attagene multiplex; actives raise or lower the signal
Summary of the method: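 Fluorescence-labelled cDNA fragments from reporter transcripts, separated by capillary electrophoresis, give the signal. Source: HepG2 cells transfected with promoter-driven reporter units, harvested 24 h post-dose. DMSO served as reference for bidirectional curve fitting.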

[8] = ATG_M_19_TRANS: Attagene TRANS-FACTORIAL HepG2 Assay for M19 Transcription Factor (Internal Marker) (AID 2282974); conditions: HepG2 Attagene TRANS-FACTORIAL M19 internal marker reporter
Summary of the method: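 After transfection of HepG2 with GAL4-UAS-driven reporter constructs, cells are dosed for 24 h. Total RNA is reverse-transcribed, reporter sequences PCR-amplified and labelled, then HpaI-digested and sized by capillary electrophoresis.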

[9] = ATG_GAL4_TRANS: Attagene TRANS-FACTORIAL HepG2 Assay for GAL4 (Internal Marker) (AID 2282976); conditions: HepG2 Attagene TRANS GAL4 internal marker reporter
Summary of the method: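 In transfected human HepG2 liver cells dosed 24 h, GAL4 reporter mRNA serves as a baseline marker. Detection by RT-PCR with fluorescent capillary electrophoresis, activity fitted upward relative to DMSO.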

[10] = target: Estrogen-related receptor gamma (Homo sapiens) (UniProt P62508); assay: ATG_ERRg_TRANS: Attagene TRANS-FACTORIAL HepG2 Assay for human Estrogen-Related Receptor gamma (ERRg) (AID 2282977); conditions: HepG2 Attagene TRANS reporter, ERRg transactivation;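 further: hits increase reporter signal over DMSO so potencies reflect activators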
Summary of the method: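 HepG2 cells transiently transfected with multiplexed GAL4-UAS reporter units and chimeric NR-Gal4 constructs were exposed to test chemicals for 24 h. Reporter mRNA was measured by RT-PCR, 6-FAM primer extension, HpaI digestion and capillary electrophoresis; gain-of-signal versus DMSO.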

[11] = target: Glucocorticoid receptor (Homo sapiens) (UniProt P04150); assay: ATG_GR_TRANS: Attagene TRANS-FACTORIAL HepG2 Assay for human Glucocorticoid Receptor (GR) (AID 2282978); conditions: HepG2 Attagene TRANS GR reporter, mRNA transcription;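 further: activators score as hits since higher reporter transcript over DMSO is fitted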
Summary of the method: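 Multiplexed TRANS reporter system, HepG2; 24 h exposure; RNA → oligo(dT) RT → reporter-specific PCR → 6-FAM primer extension → HpaI cut → CE fluorescence. Gain-of-signal vs DMSO.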

[12] = target: Bile acid receptor (Homo sapiens) (UniProt Q96RI1); assay: ATG_FXR_TRANS: Attagene TRANS-FACTORIAL HepG2 Assay for Farnesoid X Receptor (FXR) (AID 2282979); conditions: HepG2 Attagene TRANS FXR-GAL4 reporter transcription;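 further: hits raise reporter mRNA above DMSO so AC50 marks FXR activation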
Summary of the method: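 Reporter transcripts from transfected HepG2 cells were measured 24 h after dosing, using RT-PCR with capillary electrophoresis of 6-FAM-labelled fragments. The read-out reflects activity of exogenous FXR-Gal4 chimera on GAL4-UAS units, with induction relative to DMSO.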

[13] = target: Oxysterols receptor LXR-alpha (Homo sapiens) (UniProt Q13133); assay: ATG_LXRa_TRANS: Attagene TRANS-FACTORIAL HepG2 Assay for human Liver X Receptor alpha (LXRa) (AID 2282980); conditions: HepG2 Attagene TRANS reporter, LXRa transactivation
Summary of the method: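 Chemical-induced reporter mRNA measured by RT-PCR with fluorescent labelling and capillary electrophoresis after 24 h dosing of transiently transfected HepG2 cells expressing exogenous NR-Gal4 chimeras; increases scored against DMSO baseline.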

[14] = target: Oxysterols receptor LXR-beta (Homo sapiens) (UniProt P55055); assay: ATG_LXRb_TRANS: Attagene TRANS-FACTORIAL HepG2 Assay for human Liver X Receptor beta (LXRb) (AID 2282981); conditions: HepG2 Attagene TRANS GAL4-LXRb reporter, mRNA
Summary of the method: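 Gain-of-signal mRNA reporter endpoint, DMSO as negative control. Transiently transfected HepG2 cells carrying the NR-Gal4 chimera and GAL4-UAS reporter units were treated 24 h; transcripts quantified by RT-PCR and capillary electrophoresis fluorescence.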

[15] = ATG_M_32_TRANS: Attagene TRANS-FACTORIAL HepG2 Assay for M32 Transcription Factor (Internal Marker) (AID 2282984); conditions: HepG2 Attagene TRANS M32 internal marker reporter;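 further: transcript level of a background control reporter unit measured by RT-PCR and capillary electrophoresis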
Summary of the method: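 Capillary electrophoresis of 6-FAM-labelled reporter fragments gives the signal; data fitted for gain over DMSO negative control. Source: HepG2 cells bearing transient multiple reporter transcription units, 24 h exposure.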

[16] = target: Transcriptional activator Myb (Homo sapiens) (UniProt P10242); assay: ATG_Myb_CIS: Attagene CIS-FACTORIAL HepG2 Assay for human Myeloblastosis (Myb) Proto-Oncogene Transcription Factor (AID 2282986; active means hit-call score of the fitted dose curve at least 0.9, where 1 is the maximum; inactive means score below 0.9); conditions: HepG2 Attagene CIS-FACTORIAL Myb reporter transcription; actives raise or lower the signal
Summary of the method: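 Endogenous transcription factor activity at a Myb-responsive cis element is reported in human liver HepG2 cells after 24 h chemical treatment. Reporter mRNA is detected by RT-PCR and capillary electrophoresis fluorescence, with DMSO as baseline.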

[17] = target: Steroid hormone receptor ERR1 (Homo sapiens) (UniProt P11474); assay: ATG_ERRa_TRANS: Attagene TRANS-FACTORIAL HepG2 Assay for human Estrogen-Related Receptor alpha (ERRa) (AID 2282971); conditions: HepG2 Attagene TRANS reporter, ERRa transactivation
Summary of the method: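 Reporter transcripts from ERRa-Gal4 chimera activity measured in transiently transfected human HepG2 cells 24 hours after dosing, using RT-PCR with 6-FAM primer extension, HpaI digestion and capillary electrophoresis; DMSO is baseline.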

[18] = ATG_M_06_TRANS: Attagene TRANS-FACTORIAL HepG2 Assay for M06 Transcription Factor (Internal Marker) (AID 2282983); conditions: HepG2 Attagene TRANS M06 internal marker reporter
Summary of the method: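 Cells: HepG2, transient multi-reporter transfection. Exposure: 24 h. Detection: RT-PCR, 6-FAM labelling, HpaI digestion (2 h, 37 °C), capillary electrophoresis. Baseline: DMSO.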

[19] = target: Hepatocyte nuclear factor 4-alpha (Homo sapiens) (UniProt P41235); assay: ATG_HNF4a_TRANS: Attagene TRANS-FACTORIAL HepG2 Assay for human Hepatocyte Nuclear Factor 4 alpha (HNF4a) (AID 2282982); conditions: HepG2 HNF4a transactivation reporter, mRNA readout
Summary of the method: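 Gain-of-signal mRNA induction, relative to DMSO vehicle, was read after 24 h compound treatment of HepG2 cells bearing transfected GAL4-UAS reporters. Detection used RT-PCR, 6-FAM primer extension and capillary electrophoresis.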

[20] = target: Nuclear receptor subfamily 4 group A member 2 (Homo sapiens) (UniProt P43354); assay: ATG_NURR1_TRANS: Attagene TRANS-FACTORIAL HepG2 Assay for human Nuclear Receptor Related Protein 1 (NURR1) (AID 2282985); conditions: HepG2 Attagene TRANS reporter, mRNA readout
Summary of the method: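 HepG2 / transient MRTU transfection / 24 h compound exposure / RT-PCR + CE fluorescence of reporter mRNA / gain-of-signal vs DMSO.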

Steroid hormone receptor ERR1 (Homo sapiens), sequence (P11474 whole entry, looked up, the tested form may be a part): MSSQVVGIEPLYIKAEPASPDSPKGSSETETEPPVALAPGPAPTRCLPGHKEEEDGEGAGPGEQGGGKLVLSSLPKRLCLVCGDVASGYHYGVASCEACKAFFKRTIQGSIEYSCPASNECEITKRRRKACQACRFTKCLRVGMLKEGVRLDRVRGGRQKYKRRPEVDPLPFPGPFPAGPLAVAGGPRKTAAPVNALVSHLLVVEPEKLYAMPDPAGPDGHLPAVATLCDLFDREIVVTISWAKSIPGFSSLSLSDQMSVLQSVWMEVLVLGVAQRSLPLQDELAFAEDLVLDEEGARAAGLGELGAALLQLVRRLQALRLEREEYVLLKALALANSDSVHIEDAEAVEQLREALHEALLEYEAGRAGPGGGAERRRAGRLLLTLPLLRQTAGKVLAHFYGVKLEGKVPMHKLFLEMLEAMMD
Nuclear receptor subfamily 1 group I member 3 (Homo sapiens), sequence (Q14994 whole entry, looked up, the tested form may be a part): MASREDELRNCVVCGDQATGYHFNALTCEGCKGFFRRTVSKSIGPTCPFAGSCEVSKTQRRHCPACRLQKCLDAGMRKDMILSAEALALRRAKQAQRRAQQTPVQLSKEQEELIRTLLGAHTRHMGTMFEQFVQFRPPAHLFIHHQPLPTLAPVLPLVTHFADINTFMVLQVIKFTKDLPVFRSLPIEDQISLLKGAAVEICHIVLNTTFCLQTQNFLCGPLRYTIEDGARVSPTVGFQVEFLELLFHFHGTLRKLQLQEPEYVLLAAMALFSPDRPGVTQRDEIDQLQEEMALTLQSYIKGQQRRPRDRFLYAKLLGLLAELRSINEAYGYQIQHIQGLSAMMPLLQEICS
X-box-binding protein 1 (Homo sapiens), sequence (P17861 whole entry, looked up, the tested form may be a part): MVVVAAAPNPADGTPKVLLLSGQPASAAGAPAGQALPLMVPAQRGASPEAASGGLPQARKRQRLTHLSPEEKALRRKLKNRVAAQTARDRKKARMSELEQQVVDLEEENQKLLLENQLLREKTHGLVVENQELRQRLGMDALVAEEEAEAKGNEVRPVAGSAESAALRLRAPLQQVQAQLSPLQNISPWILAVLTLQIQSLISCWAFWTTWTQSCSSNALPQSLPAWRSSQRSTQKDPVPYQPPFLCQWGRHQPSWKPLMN
Nuclear receptor subfamily 4 group A member 2 (Homo sapiens), sequence (P43354 whole entry, looked up): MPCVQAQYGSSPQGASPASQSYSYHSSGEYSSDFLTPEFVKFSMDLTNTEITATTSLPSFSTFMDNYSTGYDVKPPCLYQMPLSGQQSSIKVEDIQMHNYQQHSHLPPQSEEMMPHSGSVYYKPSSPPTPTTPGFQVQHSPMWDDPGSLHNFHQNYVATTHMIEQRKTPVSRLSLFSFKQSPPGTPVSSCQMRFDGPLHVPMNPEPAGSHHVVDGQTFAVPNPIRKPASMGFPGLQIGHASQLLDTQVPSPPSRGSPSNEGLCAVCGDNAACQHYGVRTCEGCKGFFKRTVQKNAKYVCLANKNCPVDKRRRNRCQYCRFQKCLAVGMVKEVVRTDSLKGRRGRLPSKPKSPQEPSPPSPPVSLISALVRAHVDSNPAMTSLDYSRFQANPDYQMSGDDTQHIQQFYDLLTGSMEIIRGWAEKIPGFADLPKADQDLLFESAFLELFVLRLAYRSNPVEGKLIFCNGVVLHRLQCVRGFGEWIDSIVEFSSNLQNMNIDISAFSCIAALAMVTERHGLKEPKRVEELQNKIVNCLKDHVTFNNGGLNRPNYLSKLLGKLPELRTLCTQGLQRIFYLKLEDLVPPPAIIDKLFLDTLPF
Transcriptional activator Myb (Homo sapiens), sequence (P10242 whole entry, looked up): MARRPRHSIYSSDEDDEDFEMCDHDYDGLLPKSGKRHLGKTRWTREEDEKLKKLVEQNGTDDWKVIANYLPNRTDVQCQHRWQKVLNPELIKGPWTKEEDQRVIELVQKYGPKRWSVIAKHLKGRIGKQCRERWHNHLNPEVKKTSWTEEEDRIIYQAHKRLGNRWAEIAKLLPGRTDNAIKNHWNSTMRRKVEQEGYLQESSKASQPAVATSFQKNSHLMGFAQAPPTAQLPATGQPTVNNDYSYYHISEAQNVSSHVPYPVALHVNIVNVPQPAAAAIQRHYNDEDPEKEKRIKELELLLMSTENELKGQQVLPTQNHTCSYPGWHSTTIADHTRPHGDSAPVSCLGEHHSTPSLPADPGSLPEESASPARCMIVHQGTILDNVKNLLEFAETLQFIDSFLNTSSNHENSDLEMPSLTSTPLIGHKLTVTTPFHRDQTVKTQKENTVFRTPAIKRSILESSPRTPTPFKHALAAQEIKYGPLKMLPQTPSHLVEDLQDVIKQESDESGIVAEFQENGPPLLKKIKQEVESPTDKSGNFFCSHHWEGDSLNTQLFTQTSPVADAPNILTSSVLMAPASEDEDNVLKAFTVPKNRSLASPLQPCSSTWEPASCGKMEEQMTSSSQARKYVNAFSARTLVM
Estrogen-related receptor gamma (Homo sapiens), sequence (P62508 whole entry, looked up, the tested form may be a part): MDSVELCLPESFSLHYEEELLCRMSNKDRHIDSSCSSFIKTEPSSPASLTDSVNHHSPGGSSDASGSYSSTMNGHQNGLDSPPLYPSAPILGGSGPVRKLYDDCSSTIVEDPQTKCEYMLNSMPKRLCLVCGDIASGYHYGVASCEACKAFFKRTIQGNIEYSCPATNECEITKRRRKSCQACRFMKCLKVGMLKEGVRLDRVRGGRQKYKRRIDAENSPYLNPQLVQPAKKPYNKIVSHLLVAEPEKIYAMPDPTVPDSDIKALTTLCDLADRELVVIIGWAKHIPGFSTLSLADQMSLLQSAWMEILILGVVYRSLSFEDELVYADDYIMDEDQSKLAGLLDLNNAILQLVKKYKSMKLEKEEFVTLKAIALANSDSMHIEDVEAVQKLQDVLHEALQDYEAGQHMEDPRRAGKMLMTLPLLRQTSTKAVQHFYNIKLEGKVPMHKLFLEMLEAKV
Bile acid receptor (Homo sapiens), sequence (Q96RI1 whole entry, looked up, the tested form may be a part): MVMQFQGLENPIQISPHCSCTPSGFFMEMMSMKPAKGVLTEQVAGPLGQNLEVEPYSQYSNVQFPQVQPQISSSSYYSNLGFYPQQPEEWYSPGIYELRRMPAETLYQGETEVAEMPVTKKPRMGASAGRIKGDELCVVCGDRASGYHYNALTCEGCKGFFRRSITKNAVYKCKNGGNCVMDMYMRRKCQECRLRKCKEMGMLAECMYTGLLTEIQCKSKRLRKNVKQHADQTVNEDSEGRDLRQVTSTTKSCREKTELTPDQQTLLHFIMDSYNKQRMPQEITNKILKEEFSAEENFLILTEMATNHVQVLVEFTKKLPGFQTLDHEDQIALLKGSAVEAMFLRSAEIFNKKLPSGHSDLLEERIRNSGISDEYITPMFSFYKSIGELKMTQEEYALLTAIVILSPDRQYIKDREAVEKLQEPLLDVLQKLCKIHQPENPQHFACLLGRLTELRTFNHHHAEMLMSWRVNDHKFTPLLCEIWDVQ
Hepatocyte nuclear factor 4-alpha (Homo sapiens), sequence (P41235 whole entry, looked up, the tested form may be a part): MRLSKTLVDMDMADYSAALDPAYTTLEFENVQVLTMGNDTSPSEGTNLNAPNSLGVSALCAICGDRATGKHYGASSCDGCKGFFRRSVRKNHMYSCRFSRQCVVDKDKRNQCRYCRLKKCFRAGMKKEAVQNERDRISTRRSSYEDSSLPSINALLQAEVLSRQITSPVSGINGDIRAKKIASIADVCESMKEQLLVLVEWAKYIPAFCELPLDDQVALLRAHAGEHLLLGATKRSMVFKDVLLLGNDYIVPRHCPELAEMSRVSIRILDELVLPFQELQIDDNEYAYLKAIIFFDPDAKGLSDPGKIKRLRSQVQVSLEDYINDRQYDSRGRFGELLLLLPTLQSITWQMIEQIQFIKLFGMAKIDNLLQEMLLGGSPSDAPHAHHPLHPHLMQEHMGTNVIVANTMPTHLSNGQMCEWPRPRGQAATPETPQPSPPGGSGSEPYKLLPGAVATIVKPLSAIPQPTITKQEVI
Oxysterols receptor LXR-alpha (Homo sapiens), sequence (Q13133 whole entry, looked up, the tested form may be a part): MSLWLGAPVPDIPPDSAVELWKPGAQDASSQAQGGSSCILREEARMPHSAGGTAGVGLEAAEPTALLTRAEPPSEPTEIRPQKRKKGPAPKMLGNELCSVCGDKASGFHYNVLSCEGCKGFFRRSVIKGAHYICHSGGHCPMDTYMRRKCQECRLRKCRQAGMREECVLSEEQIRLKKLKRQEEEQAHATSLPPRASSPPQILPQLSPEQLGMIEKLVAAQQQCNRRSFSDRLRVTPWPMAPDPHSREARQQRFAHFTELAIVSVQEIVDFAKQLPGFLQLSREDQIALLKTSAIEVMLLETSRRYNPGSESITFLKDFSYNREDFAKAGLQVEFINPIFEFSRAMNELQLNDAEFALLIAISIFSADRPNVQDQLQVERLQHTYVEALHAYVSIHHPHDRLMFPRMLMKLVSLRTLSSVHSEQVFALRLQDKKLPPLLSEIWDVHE
Oxysterols receptor LXR-beta (Homo sapiens), sequence (P55055 whole entry, looked up, the tested form may be a part): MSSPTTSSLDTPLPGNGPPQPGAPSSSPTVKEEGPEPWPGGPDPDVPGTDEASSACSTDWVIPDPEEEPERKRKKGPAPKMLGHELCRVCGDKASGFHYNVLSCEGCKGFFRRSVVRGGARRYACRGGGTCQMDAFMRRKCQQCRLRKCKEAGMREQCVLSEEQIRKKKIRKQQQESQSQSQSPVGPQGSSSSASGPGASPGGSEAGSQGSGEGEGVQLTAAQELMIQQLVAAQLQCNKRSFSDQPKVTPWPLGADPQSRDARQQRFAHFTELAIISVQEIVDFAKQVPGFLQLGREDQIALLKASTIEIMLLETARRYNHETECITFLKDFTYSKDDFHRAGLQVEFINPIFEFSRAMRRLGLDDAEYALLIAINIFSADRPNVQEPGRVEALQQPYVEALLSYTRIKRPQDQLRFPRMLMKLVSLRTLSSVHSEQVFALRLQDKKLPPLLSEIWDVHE

FC1CC(F)(F)C(F)(F)C1(F)F (stereo unspecified)
outcome [1]: inactive
outcome [2]: inactive
outcome [3]: inactive
outcome [4]: inactive
outcome [5]: inactive
outcome [6]: inactive
outcome [7]: inactive
outcome [8]: inactive
outcome [9]: inactive
outcome [10]: inactive
outcome [11]: inactive
outcome [12]: inactive
outcome [13]: inactive
outcome [14]: inactive
outcome [15]: inactive
outcome [16]: inactive

FC(F)(F)C(F)(F)C(F)(F)C(F)(F)C(F)(F)C(F)(F)CCS
outcome [1]: inactive
outcome [2]: inactive
outcome [3]: inactive
outcome [4]: inactive
outcome [5]: inactive
outcome [6]: inactive
outcome [17]: inactive
outcome [7]: inactive
outcome [9]: inactive
outcome [10]: inactive
outcome [12]: inactive
outcome [13]: inactive
outcome [14]: inactive
outcome [18]: inactive
outcome [15]: inactive
outcome [16]: inactive

O=C(O)C(F)(F)C(F)(F)OC(F)(F)F
outcome [1]: inactive
outcome [2]: inactive
outcome [3]: inactive
outcome [4]: inactive
outcome [5]: inactive
outcome [6]: inactive
outcome [17]: inactive
outcome [7]: inactive
outcome [9]: inactive
outcome [11]: inactive
outcome [13]: inactive
outcome [14]: inactive
outcome [18]: inactive
outcome [15]: inactive
outcome [16]: inactive

Nc1cc(Cl)c(N)c(Cl)c1
outcome [1]: inactive
outcome [2]: inactive
outcome [3]: inactive
outcome [4]: inactive
outcome [5]: inactive
outcome [6]: inactive
outcome [7]: inactive
outcome [8]: inactive
outcome [9]: inactive
outcome [11]: inactive
outcome [12]: inactive
outcome [13]: inactive
outcome [14]: inactive
outcome [19]: inactive
outcome [20]: inactive

C=CC(=O)OCC(F)(F)C(F)(F)C(F)(F)C(F)(F)C(F)(F)C(F)(F)C(F)(F)F
outcome [1]: inactive
outcome [2]: inactive
outcome [3]: inactive
outcome [4]: inactive
outcome [5]: inactive
AC50 [6]: 15.6 µM (active)
outcome [7]: inactive
outcome [8]: inactive
outcome [9]: inactive
outcome [12]: inactive
outcome [13]: inactive
outcome [14]: inactive
outcome [18]: inactive
outcome [20]: inactive
outcome [16]: inactive

OCC(F)(F)C(F)(F)C(F)(F)C(F)(F)C(F)(F)C(F)(F)F
outcome [1]: inactive
AC50 [2]: 239 µM (active)
outcome [3]: inactive
outcome [4]: inactive
outcome [5]: inactive
outcome [6]: inactive
outcome [7]: inactive
outcome [8]: inactive
outcome [9]: inactive
outcome [11]: inactive
outcome [12]: inactive
outcome [14]: inactive
outcome [20]: inactive
outcome [16]: inactive

Nc1ccc(Oc2cccc(Oc3ccc(N)cc3)c2)cc1
AC50 [1]: 27.4 µM (active)
outcome [2]: inactive
outcome [3]: inactive
outcome [4]: inactive
outcome [5]: inactive
AC50 [6]: 2.58 µM (active)
outcome [17]: inactive
AC50 [7]: 42 µM (active)
outcome [11]: inactive
AC50 [19]: 160 µM (active)
outcome [18]: inactive
outcome [15]: inactive
AC50 [16]: 108 µM (active)

O=C(O)C(F)(F)C(F)(F)C(F)(F)C(F)(F)C(F)(F)C(F)(F)C(F)(F)C(F)(F)C(F)(F)C(F)F
outcome [1]: inactive
outcome [2]: inactive
outcome [3]: inactive
outcome [4]: inactive
outcome [5]: inactive
AC50 [6]: 24.6 µM (active)
outcome [17]: inactive
outcome [7]: inactive
outcome [9]: inactive
outcome [10]: inactive
outcome [12]: inactive
AC50 [13]: 50 µM (active)
AC50 [14]: 78 µM (active)
outcome [19]: inactive
outcome [18]: inactive
outcome [15]: inactive
outcome [16]: inactive
